The target of assay [1] is Nuclear receptor ROR-gamma (Homo sapiens) (UniProt P51449). Kind of assay: qHTS assay to identify small molecule antagonists of the retinoid-related orphan receptor gamma (ROR-gamma) signaling pathway (AID 1159521; note: nearly all actives have a fitted effect of over 50% in size; note: potency is the fitted concentration of half-maximal effect;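 for activity change, negative = inhibition: CHO cells with doxycycline inducible ROR-gamma driving an RORE luciferase reporter; top concentration of the series differs between compounds; % is set by controls: 0 for no effect and ±100 for the full control effect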). The method in brief: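 Readout: ONE-Glo luciferase luminescence, 30 min at room temperature. System: Tet-on RORγ CHO, RORE-LUC. Sequence: compound 2 h, doxycycline 1 uM final, 16 h at 37 C.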

The nature of assay [2]: qHTS assay to identify small molecule agonists of the AP-1 signaling pathway - cell viability counter screen (AID 1159525; calls by dose curve; note: nearly all actives have a fitted effect of over 55% in size; note: potency is the fitted concentration of half-maximal effect). Put shortly: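 Same-well cytotoxicity counter screen of the Tox21 10K library in ME-180 cells. The readout is ATP-dependent luminescence after 5 h compound treatment. Data are normalised to DMSO and tetra n-octyl ammonium bromide controls.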
On the technique in general: Quantitative high-throughput screening tests each substance at several concentrations.

The nature of assay [3]: qHTS assay to identify small molecule antagonists of the retinoic acid receptor (RAR) signaling pathway (AID 1159552; note: nearly all actives have a fitted effect of over 50% in size; note: potency is the fitted concentration of half-maximal effect; for activity, negative = inhibition: % is set by controls: 0 for no effect and ±100 for the full control effect). Put shortly: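 Overnight-plated C3RL4 reporter cells get compound, then retinol to 1 uM final; plates sit 6 hr at 37 C, 5% CO2. A luciferase reagent is added and light output recorded after 30 min at room temperature.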
The nature of assay [4]: qHTS assay to identify small molecule antagonists of the estrogen related receptor (ERR) signaling pathway from Tox21 library - cell viability counter screen (AID 1224834). For viability change, negative = cytotoxic: % is set by controls: 0 for no effect and ±100 for the full control effect. Note: nearly all actives have a fitted effect of over 30% in size. Note: potency is the fitted concentration of half-maximal effect. Put shortly:
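CellTiter-Fluor fluorescence, read after 30 min at 37 C, measures viability of ERR cells. Cells plated at 2,000/well and incubated 6 h before pin-tool compound addition, then exposed 17.5 hours at 37 C.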

Assay [5] has as its target Luciferin 4-monooxygenase (Photinus pyralis) (UniProt P08659). As to the kind of experiment: qHTS assay to identify small molecule inhibitors of firefly luciferase (AID 1224835). Note: nearly all actives have a fitted effect of over 25% in size. Note: potency is the fitted concentration of half-maximal effect. The method in brief:
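Biochemical qHTS: compounds run as interplate titrations against purified firefly enzyme, with D-luciferin and ATP each at its KM concentration. Light output recorded by CCD imaging.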

Assay [6] can be described thus: qHTS assay to identify small molecule agonists of the constitutive androstane receptor (CAR) signaling pathway - cell viability counter screen (AID 1224836). Note: nearly all actives have a fitted effect of over 45% in size. Note: potency is the fitted concentration of half-maximal effect. The method in brief: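 Fluorescence from CellTiter-Fluor indicates live cells after 23 h exposure. The human hepatoma line expresses hCAR and a CYP2B6-2.2kb reporter. Incubation medium contains 0.75 uM PK11195 (final).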

Assay [7] can be described thus: qHTS assay to identify small molecule antagonists of the constitutive androstane receptor (CAR) signaling pathway - cell viability counter screen (AID 1224837). Note: nearly all actives have a fitted effect of over 45% in size. Note: potency is the fitted concentration of half-maximal effect. The method in brief:
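Cytotoxicity counter-screen: CellTiter-Fluor fluorescence after 23 h compound exposure (15-point qHTS) in double-stable HepG2-CYP2B6-hCAR cells, with 50 nM CITCO added.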

Assay [8] deals with Nuclear receptor subfamily 1 group I member 3 (Homo sapiens) (UniProt Q14994). Kind of assay: qHTS assay to identify small molecule antagonists of the constitutive androstane receptor (CAR) signaling pathway (AID 1224838).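 Note: HepG2 cells stably expressing hCAR with CYP2B6 luciferase reporter stimulated by CITCO; nearly all actives have a fitted effect of over 40% in size.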 Note: potency is the fitted concentration of half-maximal effect. Put shortly: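 Antagonism measured as luciferase signal (ONE-Glo, 30 min, room temperature) in CAR-stimulated cells: HepG2-CYP2B6-hCAR double-stable line exposed 24 hr at 37 C to compound in a 15-point series plus 50 nM CITCO.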

Assay [9] shares this target. Kind of assay: qHTS assay to identify small molecule agonists of the constitutive androstane receptor (CAR) signaling pathway (AID 1224839). Note: nearly all actives have a fitted effect of over 15% in size. Note: potency is the fitted concentration of half-maximal effect. Put shortly: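 Stable hCAR/CYP2B6-2.2kb HepG2 line in DMEM with 10% FBS; compounds (15 concentrations) and 0.75 uM PK11195 final, 24 h at 37 C/5% CO2, then ONE-Glo luminescence after 30 min.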
Assay [10] can be described thus: qHTS assay to identify small molecule antagonists of the retinoid acid receptor (RAR) signaling pathway - cell viability counter screen (AID 1159551). Note: nearly all actives have a fitted effect of over 35% in size. Note: potency is the fitted concentration of half-maximal effect. The method in brief:
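Cytotoxicity counter screen: ATP content quantified by CellTiter-Glo luminescence in C3RL4 cells treated 6 hr at 37 C with compound and retinol (1 uM final). Cells plated at 1,000/well and cultured overnight before dosing.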

Assay [11] deals with Retinoic acid receptor RXR-alpha (Homo sapiens) (UniProt P19793). Kind of assay: qHTS assay to identify small molecule agonists of the RXR signaling pathway (AID 1159527; calls by dose curve; note: % is set by controls: 0 for no effect and ±100 for the full control effect; nearly all actives have a fitted effect of over 35% in size). The method in brief:
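Reporter activation is measured as beta-lactamase activity via FRET substrate cleavage (emission 460/530 nm) in HEK 293T cells expressing an RXR-alpha-driven bla construct, following 16 hr compound exposure at 37 C.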

Assay [12] in a line: qHTS assay to identify small molecule agonists of the RXR signaling pathway - cell viability counter screen (AID 1159529). Note: nearly all actives have a fitted effect of over 50% in size. Note: potency is the fitted concentration of half-maximal effect. The method in brief: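 Tox21 10K compounds were tested for cytotoxicity against GeneBLAzer RXR-alpha HEK 293T cells grown in 2% charcoal-stripped FBS. Exposure lasted 16 hr at 37 C, 5% CO2; viability read by CellTiter-Glo luminescence.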
Assay [13] in a line: qHTS assay to identify small molecule agonists of the AP-1 signaling pathway (AID 1159526; calls by dose curve; note: % is set by controls: 0 for no effect and ±100 for the full control effect).

Inconclusive results are not listed. A number with no mark means an inactive call. Activity calls are given as the source filed them. Unless noted, calls come from the whole dose curve; as a rule, active = well fitted curve in the direction sought with a large enough effect in the repeat runs; inconclusive = weak or mixed curves; inactive = no such curve, though single readings can be large; an effect the other way counts as inactive or inconclusive.

Luciferin 4-monooxygenase (Photinus pyralis), sequence (P08659 whole entry, looked up): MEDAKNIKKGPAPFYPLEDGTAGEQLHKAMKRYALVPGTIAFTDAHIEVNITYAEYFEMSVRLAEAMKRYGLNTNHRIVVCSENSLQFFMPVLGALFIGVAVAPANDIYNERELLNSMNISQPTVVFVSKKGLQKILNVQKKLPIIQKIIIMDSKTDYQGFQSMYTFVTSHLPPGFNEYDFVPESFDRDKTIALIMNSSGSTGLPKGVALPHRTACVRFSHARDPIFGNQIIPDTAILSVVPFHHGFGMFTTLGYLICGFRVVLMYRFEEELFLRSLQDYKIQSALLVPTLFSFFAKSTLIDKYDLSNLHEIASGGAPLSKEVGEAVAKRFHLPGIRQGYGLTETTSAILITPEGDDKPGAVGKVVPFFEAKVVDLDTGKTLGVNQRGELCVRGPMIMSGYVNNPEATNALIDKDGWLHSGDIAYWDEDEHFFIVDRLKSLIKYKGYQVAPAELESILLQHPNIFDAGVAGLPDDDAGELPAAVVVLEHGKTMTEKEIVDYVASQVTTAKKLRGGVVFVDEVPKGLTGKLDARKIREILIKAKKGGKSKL
Nuclear receptor subfamily 1 group I member 3 (Homo sapiens), sequence (Q14994 whole entry, looked up): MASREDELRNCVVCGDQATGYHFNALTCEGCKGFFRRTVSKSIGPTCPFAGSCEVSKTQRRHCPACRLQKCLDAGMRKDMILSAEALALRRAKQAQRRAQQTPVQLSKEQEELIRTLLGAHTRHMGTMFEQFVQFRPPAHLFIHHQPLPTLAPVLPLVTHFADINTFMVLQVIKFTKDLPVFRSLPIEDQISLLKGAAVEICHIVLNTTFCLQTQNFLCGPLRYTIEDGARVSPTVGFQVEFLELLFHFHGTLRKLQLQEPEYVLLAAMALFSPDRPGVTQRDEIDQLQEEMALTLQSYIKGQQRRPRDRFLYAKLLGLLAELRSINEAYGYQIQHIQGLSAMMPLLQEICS
Retinoic acid receptor RXR-alpha (Homo sapiens), sequence (P19793 whole entry, looked up): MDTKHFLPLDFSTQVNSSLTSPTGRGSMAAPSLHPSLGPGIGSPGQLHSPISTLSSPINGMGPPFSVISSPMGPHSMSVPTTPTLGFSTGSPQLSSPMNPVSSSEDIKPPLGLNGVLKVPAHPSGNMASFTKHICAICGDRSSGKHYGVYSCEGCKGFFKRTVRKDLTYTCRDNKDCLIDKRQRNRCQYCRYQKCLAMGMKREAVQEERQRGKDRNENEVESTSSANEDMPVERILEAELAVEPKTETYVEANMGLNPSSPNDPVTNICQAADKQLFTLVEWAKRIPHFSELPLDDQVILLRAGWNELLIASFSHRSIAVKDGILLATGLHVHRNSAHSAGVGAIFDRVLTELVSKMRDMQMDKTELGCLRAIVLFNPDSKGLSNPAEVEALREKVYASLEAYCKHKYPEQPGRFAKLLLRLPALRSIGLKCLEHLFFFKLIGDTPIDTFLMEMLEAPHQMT

Turning to `Cc1cc(C)c(O)c(C(C)(C)C)c1`, the Potency result in assay [1], in assay [2], in assay [3], in assay [4], in assay [5] and in [6] was “inactive” throughout. For the same compound, the Potency entry in [7], in assay [8] and in assay [9] was “inactive” each time.

As for `O=C(Nc1ccccc1)c1cc(Cl)ccc1O`, the Potency in assay [1] is 12.2 µM (active); in [4] it was 15.4 µM (active); in assay [5] it was 3.99 µM (active); in [6], 24.3 µM (active). The Potency entry in assay [2], in assay [10] and in assay [3] was “inactive” each time.

In the case of `CN1CCN(C)CC1`, the Potency result in assay [1], in assay [2], in [11], in assay [12], in [10] and in [3] was “inactive” in each case. The Potency entry in assay [4], in assay [5], in [6] and in assay [7] was “inactive” in each case.

Turning to `C=C[Si](C)(C)Cl`, the activity change, negative = inhibition was -27.2% [at 8.39 µM] in assay [1] and 5.1% [at 10.5 µM] in assay [5]. In addition, the viability change, negative = cytotoxic is -3.04% [at 6.97 µM] in [2], 5.38% [at 8.39 µM] in assay [4] and -0.0044% [at 8.39 µM] in [6]. Further, the activity change, negative = cytotoxicity in assay [10] is -1.54% [at 8.39 µM]; in assay [7] it was -8.76% [at 8.39 µM]. The activity, negative = inhibition in assay [3] was 83.8% [at 8.39 µM].

As for `c1ccc2c(c1)-c1ccc3ccc4cccc5cc-2c1c3c45`, the Potency entry in [1], in assay [2], in [10] and in assay [8] was “inactive” throughout. Besides, the Potency in [5] was 11 µM (active); in assay [9], 11.9 µM (active).

For `CCCCCN=C(N)N/N=C/c1c[nH]c2ccc(OC)cc12`, the Potency was 33.5 µM (active) in assay [1]; 23.9 µM (active) in assay [2]; 7.56 µM (active) in assay [12]; 29.8 µM (active) in assay [10]; 13.3 µM (active) in assay [3]; 26.6 µM (active) in assay [4]. In addition, the values for the Potency in [6], in assay [7] and in assay [8] were 21.1 µM (active), 18.8 µM (active) and 16.8 µM (active), respectively. The Potency result in assay [5] and in assay [9] was “inactive” in each case.

Turning to `O=C(CCN1CCC(c2ccccc2)C1)c1ccc2c(c1)OCCO2` (stereo not drawn), the Potency in [1] is 33.5 µM (active). For the same compound, the Potency result in [2], in [10], in assay [4], in assay [5], in assay [6] and in [7] was “inactive” in each case. Further, the Potency entry in [9] was “inactive”.

For the compound `CCn1c2ccccc2c2ccccc21`, the Potency entry in assay [1], in assay [2], in assay [10], in assay [3], in assay [4] and in assay [5] was “inactive” each time. Besides, the Potency result in assay [6], in assay [7] and in assay [8] was “inactive” each time. Further, the Potency in [9] is 27.3 µM (active).

As for `Cc1ccc(C=O)cc1`, the Potency result in [1], in [2], in [12], in assay [10], in assay [4] and in assay [5] was “inactive” each time. Further, the Potency entry in assay [6] and in [7] was “inactive” in each case.

For `O=C1CCC/C=C\CCCCCCCCCC1`, the Potency entry in [1], in assay [2], in assay [10], in assay [3], in assay [4] and in assay [5] was “inactive” in each case. Besides, the Potency result in assay [6], in assay [7] and in assay [8] was “inactive” in each case. Moreover, the Potency in assay [9] was 27.3 µM (active).

As to `c1ccc(C[P+](c2ccccc2)(c2ccccc2)c2ccccc2)cc1`, the Potency in [1] is 24.3 µM (active); in [4], 21.7 µM (active); in assay [6], 30.6 µM (active). Besides, the Potency entry in [2], in assay [13], in assay [10], in [5] and in [9] was “inactive” in each case.

As to `CCN(CC)c1ccc(N=Nc2ccccc2)cc1`, the Potency entry in assay [1], in assay [2], in assay [3] and in assay [8] was “inactive” each time. The Potency in assay [12] was 19.5 µM (active); in [4], 24.3 µM (active); in assay [5], 0.502 µM (active); in assay [9], 13.7 µM (active).

The record behind these values is PubChem BioAssay (Tox21).
